Activity calls are given as the source filed them. The calls were made as follows: active = hit-call score of the fitted dose curve at least 0.9, where 1 is the maximum; inconclusive = response in the unintended direction; inactive = score below 0.9.
Each compound was assayed against Estrogen receptor (Homo sapiens) (UniProt P03372) (assay: OT_ERa_GFPERaERE_0120: Odyssey Thera (OT) 2-hour HeLa Transcription Induction Assay for Estrogen Receptor (AID 2283382)).
Sequence of Estrogen receptor (Homo sapiens) (P03372 whole entry, looked up): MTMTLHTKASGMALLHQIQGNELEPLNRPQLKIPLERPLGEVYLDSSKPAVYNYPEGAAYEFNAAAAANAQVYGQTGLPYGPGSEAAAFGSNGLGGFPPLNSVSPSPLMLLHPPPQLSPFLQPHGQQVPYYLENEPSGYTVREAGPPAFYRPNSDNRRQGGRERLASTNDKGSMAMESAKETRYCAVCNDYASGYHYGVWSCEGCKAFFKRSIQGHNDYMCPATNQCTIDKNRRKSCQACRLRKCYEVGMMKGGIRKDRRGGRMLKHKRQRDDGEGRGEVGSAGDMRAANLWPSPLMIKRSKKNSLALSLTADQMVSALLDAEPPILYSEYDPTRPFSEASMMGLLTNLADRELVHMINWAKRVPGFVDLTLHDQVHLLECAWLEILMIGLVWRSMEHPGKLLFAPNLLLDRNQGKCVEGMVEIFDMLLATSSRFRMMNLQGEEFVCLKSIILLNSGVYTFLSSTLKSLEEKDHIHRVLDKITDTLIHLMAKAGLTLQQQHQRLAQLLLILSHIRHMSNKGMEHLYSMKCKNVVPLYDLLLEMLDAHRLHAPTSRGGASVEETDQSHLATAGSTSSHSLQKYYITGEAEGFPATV
Protocol: OT_ERa_GFPERaERE_0120 is a cell-based, single-readout assay that uses HeLa, a human cervix cell line, with measurements taken at 2 hours after chemical dosing in a 384-well plate.OT_ERa_GFPERaERE_0120 is one of one assay component(s) measured or calculated from the OT_ERa_GFPERaERE_0120 assay. It is designed to make measurements of fluorescent protein induction, a form of inducible reporter, as detected with optical microscopy: fluorescence microscopy signals by Microscopy technology.Data from the assay component OT_ERa_GFPERaERE_0120 was analyzed into 1 assay endpoint. This assay endpoint, OT_ERa_EREGFP_0120, was analyzed in the positive analysis fitting direction relative to DMSO as the negative control and baseline of activity. Using a type of inducible reporter, measures of receptor for gain-of-signal activity can be used to understand the reporter gene at the pathway-level as they relate to the gene ESR1. Furthermore, this assay endpoint can be referred to as a primary readout, because the performed assay has only produced 1 assay endpoint. To generalize the intended target to other relatable targets, this assay endpoint is annotated to the nuclear receptor intended target family, where the subfamily is steroidal.
All assay endpoints are quantified using high content image analysis algorithms.
In the case of `CC(C)=CC1C(C(=O)OCc2cccc(Oc3ccccc3)c2)C1(C)C` (stereo not given), the outcome is reported as “inactive”.
With `N#CCCC(Br)(C#N)CBr` (stereo not given) the outcome was “inactive”.
`CCOCn1c(-c2ccc(Cl)cc2)c(C#N)c(Br)c1C(F)(F)F` was tested, and the outcome was “inactive”.
`O=C(NC(=O)c1c(F)cccc1F)Nc1cc(Cl)c(OC(F)(F)C(F)C(F)(F)F)cc1Cl` (stereo not given) was tested, and the outcome was “inactive”.
For `O=C(O)COc1ccc(Cl)cc1`, the outcome was “inactive”.
In the case of `CCCSP(=S)(OCC)Oc1ccc(SC)cc1` (stereo not given), the outcome is reported as “inactive”.
In the case of `CNC(=O)O/N=C/C(C)(C)S(C)(=O)=O`, the outcome is reported as “inactive”.
In the case of `O=S1OC[C@@H]2[C@H](CO1)[C@]1(Cl)C(Cl)=C(Cl)[C@@]2(Cl)C1(Cl)Cl` (stereo not given in full), the outcome is reported as “inactive”.
For `CCCCCCCCCCCCN(C)C`, the outcome was “inactive”.
In the case of `O=CCCl`, the outcome is reported as “inactive”.
For `C=CCN=C=S`, the outcome was “inactive”.
For `CCOc1ccc(N)cc1`, the outcome was “inactive”.
In the case of `N#CCC#N`, the outcome is reported as “inactive”.
With `CC(C)N(C(=O)CCl)c1ccccc1` the outcome was “inactive”.
With `Oc1c(Br)cc(Br)cc1Br` the outcome was “inactive”.
`CCN(CCO)CCO` was tested, and the outcome was “inactive”.
For `Cc1cc(Cl)ccc1OC(C)C(=O)O` (stereo not given), the outcome was “inactive”.
For `CCC[CH2][Sn]([Cl])([Cl])[CH2]CCC`, the AC50 was 3.3 µM (active).
For `O=C(NC(=O)c1c(F)cccc1F)Nc1ccc(Cl)cc1`, the outcome was “inactive”.
`N#Cc1cccnc1` was tested, and the outcome was “inactive”.
For `O=C(CCl)Nc1ccccc1`, the outcome was “inactive”.
With `O=S1(=O)OC(c2cc(Br)c(O)c(Br)c2)(c2cc(Br)c(O)c(Br)c2)c2ccccc21` the outcome was “inactive”.
With `O=C1c2ccccc2C(=O)C1C(=O)C(c1ccccc1)c1ccc(Cl)cc1` (stereo not given) the outcome was “inactive”.
In the case of `CC(O)(CS(=O)(=O)c1ccc(F)cc1)C(=O)Nc1ccc(C#N)c(C(F)(F)F)c1` (stereo not given), the outcome is reported as “inactive”.
In the case of `CC(=Cc1ccccc1)[N+](=O)[O-]`, the AC50 is reported as 19.8 µM (active).
